# VP16 counter = inhibits Gal4-VP16 luciferase reporter, ROR gamma counter-screen; hit rate 3.5% among 310,000; AID 2546; Drosophila S2 Gal4-VP16 UAS-luciferase, luminescence, 20 h; Potency, µM (highest dose often 53.6 µM), for the others: at the highest dose activity, negative = inhibition, most hits filed as inhibitors;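 also: Gal4-VP16 expression switched on by copper sulfate through the metallothionein promoter; nearly all actives have a fitted effect of over 50% in size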
# RORg inh = ROR gamma (mouse) transcription inhibition; Potency, µM (series often up to 53.6 µM), inactives show at the top dose activity change, negative = inhibition, actives largely listed as inhibitors; Drosophila S2 Gal4-RORgamma UAS-luciferase reporter, 20 h; hit rate 5.4% among 310,000; also: nearly all actives have a fitted effect of over 60% in size
# Target sequence (P51450 whole entry, looked up, the tested form may be a part): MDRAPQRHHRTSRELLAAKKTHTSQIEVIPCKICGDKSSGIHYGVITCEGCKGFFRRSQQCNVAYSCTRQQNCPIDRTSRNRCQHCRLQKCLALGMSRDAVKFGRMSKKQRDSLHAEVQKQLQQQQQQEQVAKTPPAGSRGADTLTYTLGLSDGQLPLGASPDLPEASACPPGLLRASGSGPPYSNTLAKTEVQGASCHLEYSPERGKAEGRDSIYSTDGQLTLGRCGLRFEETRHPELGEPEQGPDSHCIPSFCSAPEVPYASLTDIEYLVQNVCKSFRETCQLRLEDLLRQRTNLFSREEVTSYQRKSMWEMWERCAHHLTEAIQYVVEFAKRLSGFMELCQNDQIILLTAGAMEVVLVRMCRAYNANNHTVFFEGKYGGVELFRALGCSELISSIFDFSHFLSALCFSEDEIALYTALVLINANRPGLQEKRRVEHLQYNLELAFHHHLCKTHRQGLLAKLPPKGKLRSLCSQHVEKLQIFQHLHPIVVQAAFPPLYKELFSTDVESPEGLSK
#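 Luminescence from a UAS-regulated Photinus luciferase reporter in stably transfected Drosophila Schneider cells is measured; decreased signal marks ROR gamma inhibition. Fusion expression is induced by 700 uM copper sulfate for 20 hr.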
# ELG1 DNA repair = ELG1-dependent DNA repair inhibition; HEK293T ELG1-luciferase reporter, luminescence, 16 h; DNA damage induced by 5-fluorouridine; Potency, µM (highest dose often 46.1 µM), inactives show at the top dose activity change, negative = inhibition, usual class: inhibitors; hit rate 2.3% among 330,000; also: nearly all actives have a fitted effect of over 55% in size
#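 In this reporter screen, reduction of luminescence relative to DMSO vehicle indicated activity. Compounds and 5-fluorouridine were added together to 2,000 cells per well, incubated for 16 hr at 37 °C, then developed with ONE-Glo.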
# ALOX12 inh = ALOX12 (human) lipoxygenase inhibition | purified 12hLO, xylenol orange hydroperoxide absorbance | Potency, µM (highest dose often 108 µM), inactives show top-dose activity change, negative = inhibition, most hits filed as inhibitors | hit rate 1.1% among 580,000
#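 Hydroperoxide product was detected by ferrous iron/xylenol orange as the 573 to 405 nm absorbance ratio. Arachidonic acid at 40 uM (final) was turned over for 30 min at room temperature by 150 nM human 12hLO, pH 7.0 Hepes buffer, after 15 min compound preincubation.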
# TDP1 cell noCPT = qHTS for Inhibitors of human tyrosyl-DNA phosphodiesterase 1 (TDP1): qHTS in cells in absence of CPT | AID 686978, 2013 | hit rate 15% among 420,000 | DT40 Tdp1-/- hTDP1 cells, no CPT, ATP luminescence, 48 h | Potency, µM (highest dose often 46.2 µM), inactives show at the top dose activity change, negative = growth inhibition, actives largely listed as inhibitors; also: nearly all actives have a fitted effect of over 55% in size
#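 Growth kinetics read by CellTiter-Glo luminescence after ≥48 hr at 37 °C. Cells: DT40 Tdp1-/- stably carrying human TDP1, 400 per well, compound exposure in the absence of CPT (DMSO vehicle).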
# DT40 TDP1 CPT = growth inhibition of DT40 Tdp1-/-;hTDP1 cells with camptothecin (screen for TDP1 inhibitors) | chicken DT40 Tdp1-/-;hTDP1 cells + 20 nM CPT, ATP luminescence, 48 h | Potency, µM (titrated, usually from 46.2 µM), for the others: at the highest dose activity change, negative = growth inhibition, actives largely listed as inhibitors | hit rate 12% among 420,000 | AID 686979; also: nearly all actives have a fitted effect of over 55% in size
#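 Cell growth measured by CellTiter-Glo luminescence after a minimum 48 h, 37 C compound exposure with 20 nM CPT in Tdp1-knockout DT40 cells stably expressing hTDP1, seeded 400/well; qHTS titration format.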
# An asterisk follows results filed as active; ? = inconclusive; / = no result shown; ! = a repeat was not active; [ ] = dose if it differs, or a comment. A selection: hits, their analogues and other compounds. The true share with any hit is near 15%. Calls follow the shape of the dose curve; as a rule, active = well fitted curve in the direction sought with a large enough effect; inconclusive = small, poorly fitted or top-dose-only effect, or another doubt; inactive = no such curve, though single readings can be large; an effect the other way counts as inactive or inconclusive. % is scaled to controls: 0 for no effect and ±100 for the full control effect; potency is read from the fitted curve at half-maximal effect.
SMILES,VP16 counter,RORg inh,ELG1 DNA repair,ALOX12 inh,TDP1 cell noCPT,DT40 TDP1 CPT
CCCCn1nc(C(=O)Oc2ccc(C(C)=O)cc2)c2ccccc2c1=O,/,/,/,-9%,/,/
COc1ccc(Cc2c(C(C)(C)C)nc3ccc(C)cn23)c(C)c1,/,/,/,?,13µM*,15µM*
COc1cccc(Cn2c(=O)c(C)nc3cnc(Oc4cccc(Cl)c4)nc32)c1,4%,-1%,/,?,23µM*,-33%
COc1cccc(C(=O)N2CCC(C(=O)N3CC[C@@](C)(O)[C@@H](O)C3)CC2)c1,/,/,/,10%,/,/
CCN(Cc1ccc(Br)s1)C(=O)Cn1nnc(-c2ccccc2)n1,/,/,/,-1%,/,/
Cc1cc(C)c(-n2nnnc2SCC(=O)c2cc3ccccc3o2)c(C)c1,9%,-27%,?,384%,?,-8%
O=C(O)c1ccc(NC(=O)c2cn(-c3ccccc3)nc2-c2cccc(Cl)c2)cc1,-23%,?,-4%,?,3.7µM*,?
Cc1ccc(CNC(=O)C(C)N2CCCC(C(F)(F)F)C2)cc1 (stereo not given),/,/,/,8%,/,/
O=C(NCc1ccccc1)C(=O)NCC(c1ccco1)N1CCN(c2ccccc2F)CC1 (stereo not given),-2%,30%,?,-1%,10%,-2%
Cc1nc2c(c(=O)n1Cc1ccccc1Cl)c1nc3ccccc3nc1n2Cc1ccco1,3%,3%,0%,/,/,/
C=CCOc1ccc(C(=O)Nc2ccccc2C(=O)NCc2cccnc2)cc1,4%,4%,-25%,?,8.2µM*,6.5µM*
Cc1ccsc1C(=O)N1CC(C(=O)NC2CCCCC2)C2(CCOCC2)C1 (stereo not given),/,/,/,51%,/,/
CCN(C(=O)CSc1nc(C)nc2sc(C)c(C)c12)C1CCS(=O)(=O)C1 (stereo not given),/,/,-7%,4%,-9%,4%
Cc1oc2ccc(O)c(CN3CCOCC3)c2c1C(=O)Nc1ccc(C(C)C)cc1,/,/,/,2%,16µM*,16µM*
CCCCN(C)CCNC(=O)c1nn(-c2ccc(OC)c(Cl)c2)c(=O)c2c1c1ccccc1n2C,/,/,/,-19%,18µM*,?
O=C(NC1CCCCC1)C1(c2cccc(Cl)c2)CCC1,/,/,/,-6%,/,/
O=C1C=C(Nc2ccccc2)c2ccccc2C1=O,?,?,9.2µM*,-22%,4.6µM*,7.3µM*
C#CC(=O)N(c1ccc(OC)c(OC)c1)C(C(=O)NC1CCCC1)c1cccs1 (stereo not given),8.9µM*,2.5µM*,?,-1%,0.65µM*,0.73µM*
CCSc1nnc(NC(=O)C2CCN(S(=O)(=O)c3ccccc3C(F)(F)F)CC2)s1,10%,?,23µM*,31%,?,-6%
O=C(CCCn1c(=S)[nH]c2cc3c(cc2c1=O)OCO3)N1CCN(c2ccccc2)CC1,-3%,-40%,-3%,0%,?,?
COc1ccc(OCC(=O)NCC(c2ccc(OC)cc2)N2CCCCC2)cc1 (stereo not given),-8%,-2%,16%,-26%,6%,-16%
COc1ccc(OC(=O)c2cc(Cl)c(OC)c(Cl)c2)cc1,/,/,/,-45%,/,/
COCCNC(=S)N1CCN(c2nc(-c3ccc(Cl)cc3)cs2)CC1,-9%,-27%,-21%,-1%,?,-8%
Clc1ccc(-c2cnc3n2CCC3)cc1,-6%,18µM*,?,9%,-28%,-23%
COC(=O)Nc1ccc(S(=O)(=O)N2CCC(C(=O)N(C)C3CCCCC3)CC2)cc1,6%,4%,-16%,-2%,26µM*,?
CC(=O)c1cccc2c(O)c(C3=Nc4ccccc4C3=O)[nH]c12,?,-30%,?,-4%,15µM*,18µM*
CCOC(=O)c1c(-c2ccccc2)oc2ccc(O)c(CN3CCN(C)CC3)c12,-9%,1%,-1%,?,2.3µM*,2.1µM*

# From PubChem BioAssay
